This is part of a sample that, as a whole, favours compounds with a hit. Of some 83,000 tested, about 20% had one in any assay.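 Plates (96-well) were seeded with cells, treated with compound at one concentration, and incubated for 48 hours before percent growth was determined.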 Values without a mark were called inactive. Calls of active or inactive are those of the source. Rule for the calls: active = growth percent below 10; inactive = the rest.
Test system: SK-MEL-5 melanoma
Assay: NCI-60 one-dose screen, 48 h (100 = growth as untreated, 0 = no growth, -100 = all killed)
Conditions: 10 µM unless noted

| Compound | growth |
| --- | --- |
| O=C(CSc1nc2ccc([N+](=O)[O-])cc2[nH]1)Nc1ccc(F)c(Cl)c1 | -10.8% (active) |
| Cc1cc(C)c(O)c(CNCCCCCCNCc2cc(C)cc(C)c2O)c1 | -91.8% (active) |
| CS(=O)(=O)c1cccnn1 | 92.9% |
| Cc1ccc(S(=O)(=O)Nc2ccccc2)cc1N | 88.5% |
| Nc1cc(C(=O)O)[nH]c(=S)n1 | 98.8% |
| COc1ccc(-c2nc3ccccn3c2/C=C/C(=O)c2cc(OC)c(OC)c(OC)c2)cc1OC | -86.7% (active) |
| O=C(Nc1cccc2cccnc12)c1cc(C(=O)c2ccc(Cl)cc2)n2ccc(-c3ccncc3)cc12 | 97.2% |
| Cc1cccc(C[C@H](NC(=O)Nc2ccc(C)cc2F)C(=O)N[C@@H]2C(=O)N3C[C@H](O)C[C@H]3C(=O)N3CCN(C)C[C@H]3C(=O)N[C@@H](C)C(=O)N3C[C@H](C)C[C@H]3C(=O)O[C@H]2C)c1 | 66.3% |
| O=C1COCCN1c1ccc(NCc2cn(Cc3cccc4ccccc34)c3ccccc23)cc1 | 82.1% |
| COc1ncnc2c(-c3ccccc3)cn(COCc3ccccc3)c12 | 5.61% (active) |
| O=C1CN(Cc2ccc(C(=O)NO)cc2)C(=O)[C@@H](Cc2ccccc2)N1 | 107% |
| CC(C)C1=NOC(=O)C1=Cc1cn(-c2ccco2)nc1-c1ccccc1 | 95.3% |
| c1ccc(-c2nnc(-c3c[nH]c4ncccc34)s2)cc1 | 91.6% |
| COCCCNc1nc(NC(=O)c2cc(Br)cc(C(F)(F)F)c2)cc(-c2cccnc2)n1 | 70.6% |
| CCn1cc(-c2cc(-c3ccc(Cl)cc3)nc(N)n2)c(-c2ccc(Br)cc2)n1 | 90.8% |
| CCOC(CNC(=O)c1cccc([N+](=O)[O-])c1)OCC | 89.2% |
| Cc1cccc([N+](=O)[O-])c1I | 109% |
| CCOc1cc(NC(=O)c2ccccc2)c(OCC)cc1N | 107% |
| CN(C)CCOc1ccc(/C(=C(/CCCl)c2ccccc2)c2ccccc2)cc1 | -98.3% (active) |

| Compound | growth |
| --- | --- |
| Nc1nc(N)c2c(n1)NC(c1ccc(F)cc1)C1CCc3ccccc3C1=N2 (stereo not drawn) | 1.07% (active) |
| CNC(=O)c1cc(Oc2ccc3nc(NC(=O)c4ccc5ncccc5c4)sc3c2)ccn1 | 86.4% |
| CC1(C)CC[C@]23CC[C@]4(C)[C@H](CC[C@@H]5[C@@]6(C)C/C(=C/c7ccncc7)C(=O)C(C)(C)[C@@H]6CC[C@]54C)[C@H]2[C@H]1OC3=O | 36.3% [100 µM] |
| CC1=CC[C@@H]2C(C)(C)C(=O)CC[C@@]2(C)[C@@H]1COc1ccc2ccc(=O)oc2c1 | 26.1% |
| COc1ccc(/C=C/C=C\C(=O)c2ccc(-n3ccnc3)cc2)cc1 | 88.6% |
| CCc1cccc(Cl)c1 | 103% |
| Cc1ccc(S(=O)(=O)n2cc(C(=O)C(=O)N3CCCCC3)c3ccccc32)cc1 | 47.3% |
| Cn1cc(-c2noc(-c3cn(C)c4ncc(F)cc34)n2)c2cc(Cl)ccc21 | 87% |
| O=C(Nc1cccc2ccccc12)c1cc2ccccc2cc1O | -57.3% (active) |
| C#C[C@]1(O)CC[C@H]2[C@@H]3CC=C4c5nc(Nc6ncccn6)sc5CC[C@]4(C)[C@H]3CC[C@@]21C | 68.1% |
| CC(=O)OC[C@]12CC[C@@H](C(=O)CBr)[C@@H]1[C@H]1CC[C@@H]3[C@@]4(C)CCCNC(C)(C)[C@@H]4CC[C@@]3(C)[C@]1(C)CC2 | -91.7% [100 µM] (active) |
| O=S(=O)(c1ccc(N/N=C\c2ccccc2Cl)cc1)c1ccc(N/N=C/c2ccccc2Cl)cc1 | 97.1% |
| Nc1nc(Cl)c2ncn(Cc3cc4c(cc3I)OCO4)c2n1 | 72% |
| Cc1ccc2c(c1)/C(=N\N=C/c1cn(C(C)C)c3ccccc13)C(=O)N2 | 66% |
| O=C1CC(c2ccccc2)Cc2nc3ccc(Cl)cc3cc21 (stereo not drawn) | -14.3% (active) |
| C=C(C)[C@@H]1CC[C@]2(C(N)=O)CC[C@]3(C)[C@H](CC[C@@H]4[C@@]5(C)CC[C@H](O)C(C)(C)[C@@H]5CC[C@]43C)[C@@H]12 | -39.6% [100 µM] (active) |
| COc1ccc(-c2cc(-c3ccc(Cl)cc3)nc(SCCCCCCC(=O)NO)n2)cc1 | -6.04% (active) |
| Cc1cc[n+](CCCCCCCCCC[n+]2ccc(C)cc2)cc1 | 92.8% |
| CCCSc1nc(N)nc2nc[nH]c12 | 101% |

From PubChem BioAssay (NCI)
